Experimental data taken from PubChem BioAssay AID1794842 (National Center for Advancing Translational Sciences (NCATS), 2023).
Screen size: about 2,800 compounds; fewer than 10 were called active. The call rests on the fitted dose curve; in most records, active means well fitted curve in the direction sought with a large enough effect; inconclusive means small, poorly fitted or top-dose-only effect, or another doubt; inactive means no such curve, though single readings can be large or run the other way. A selection follows.

biological target: Metallo-beta-lactamase type 2 (Klebsiella pneumoniae) (UniProt C7C422); test: qHTS to identify inhibitors of the New Delhi Metallo-beta-lactamase (NDM): Meropenem screen against the machine-based learning selections.; further: % of control where 0% means no effect; conditions: Purified NDM-1, meropenem hydrolysis, absorbance 300 nm; series mostly up to 38.4 µM; activity change, negative = inhibition: at the top concentration
Sequence (C7C422 whole entry, looked up): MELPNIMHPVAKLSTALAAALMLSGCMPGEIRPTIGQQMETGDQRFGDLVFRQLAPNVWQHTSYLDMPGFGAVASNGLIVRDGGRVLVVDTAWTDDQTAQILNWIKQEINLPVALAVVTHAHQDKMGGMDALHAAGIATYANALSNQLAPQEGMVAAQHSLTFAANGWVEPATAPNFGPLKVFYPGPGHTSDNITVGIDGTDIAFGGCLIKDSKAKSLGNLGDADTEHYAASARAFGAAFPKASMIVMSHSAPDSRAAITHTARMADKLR
Excerpt: Assay Submitter (PI): James Inglese Ph.D., Patricia Dranchak Ph.D., Mahesh Aitha Ph.D. Assay Development and Screening Technology Laboratory (ADST) National Center for Advancing Translational Sciences (NCATS), Rockville, MD National Institute of Health (NIH), Bethesda, Maryland The metallo-beta-lactamases (MBL) are a main antibiotic resistance mechanism evolved by bacteria. There is an urgent clinical need for MBL inhibitors to mitigate this growing threat. To support a machine-based learning study, qHTS has been used to experimentally test inhibitors identified by prediction tools.
PROTOCOL TABLE (as described by Inglese et al., 2007) SEQUENCE No. (e.g., 1, 2, 3, etc.); […] (e.g., enzyme, Incubation, Reagent, etc.); VALUE; DESCRIPTION Primary Screen 1; NDM-1; 4 uL of 3 nM enzyme [2 nM final] in 50 mM HEPES (pH 7.0), 1 uM […], 0.01% Tween20; Use BioRaptr to dispense into two sets of Aurora black, clear bottom high base 1536-well plates 2; Compounds; 23 nL; Use Pin Tool (Wako) to transfer DMSO control and library compounds in DMSO 3; Incubate; >30 min 4a; Reagent; 2 uL of 50 uM nitrocefin [16.7 uM final] to one set of assay plates 4b; Reagent; 2 uL of 150 uM meropenem [50 uM final] to second set of assay plates 5a; Incubate; 15 min 5b; Incubate; 30 min 6a; Detector; Absorbance at 485 nm (bandwidth = 5 nm, 25 flashes/well) on Tecan Infinity 6b; Detector; Absorbance at 300 nm (bandwidth = 5 nm, 25 flashes/well) on Tecan Infinity NOTES (numbers refer to sequence above) 1; Column 1 of each plate received assay buffer without enzyme and columns 2-48 received enzyme for a final assay concentration of 2 nM. 2; Control plate contained DMSO in columns 1, 2, 3, and 4. 3; Compound interaction with enzyme. 4; Nitrocefin and meropenem substrates were prepared in the same assay buffer as step 1 for a final assay concentration of 16.7 uM and 50 uM, respectively, and added to all wells across respective sets of assay plates. 5; Default reader settings were applied for absorbance read at 485 nm (nitrocefin) or 300 nm (meropenem), bandwidth = 5 nm, 25 flashes/well. References: Inglese J, Shamu CE, Guy RK. 2007. Reporting data from high-throughput screening of small-molecule libraries. Nat Chem Biol. doi:10.1038/nchembio0807-438 Yasgar A, Shinn P, Jadhav A, Auld D, Michael S, Zheng W, Austin CP, Inglese J, Simeonov A. 2008. Compound Management for Quantitative High-Throughput Screening. J Lab Autom 13:79 - 89. doi:10.1016/j.jala.2007.12.004

Activity change, negative = inhibition, inactive:
C[C@@H](NS(=O)(=O)c1ccccc1)c1onc(-c2cccnc2)c1C(=O)O 2.4% [at 57.5 µM], C#CCN(C)CC[C@@H]1CC[C@H](O)[C@@H](C(=O)N(C)Cc2ccccc2)O1 -1.25% [at 57.5 µM], COCc1cc(C[C@@H]2CC[C@H](O)[C@@H](CNC(=O)C(C)(C)C)O2)no1 -0.975% [at 57.5 µM], O=C(NC[C@H]1Cn2c(-c3ccccc3)cnc2CO1)C1CCOCC1 4.09% [at 57.5 µM], O=C(NCc1ccccc1)O[C@H]1COCCN(c2nc3ccccc3o2)C1 0.432% [at 57.5 µM], O=C(Cc1ccccc1)Nc1ccc([C@@H](O)[C@H]2COCC(=O)N2CC2CC2)cc1 -0.857% [at 57.5 µM], CC[C@@]1(C(=O)O)C[C@H](C(=O)NC(CO)CO)[C@H](c2ccc(OC)cc2)N1C 24%, O=C(CN1CC2CC(C1)[C@H]1CCCC(=O)N1C2)NCc1cc(F)ccc1F (some centres not stated) 1.21%, NCCn1cc(C(=O)NCC(O)c2ccccc2C(F)(F)F)nn1 (configuration not stated) -3.94%, C[C@@H](NC(=O)c1cccs1)c1onc(-c2ccc(F)cc2)c1C(=O)O 3.33% [at 57.5 µM], O=[N+]([O-])c1cccc(-c2noc([C@@H]3C[C@@H](O)CN3Cc3ccccc3)n2)c1 2.26% [at 57.5 µM], CC(C)c1noc(-c2cccn3c(CNC(=O)c4cccc5[nH]ccc45)nnc23)n1 5.92%, CN(C)c1nccnc1OC1CCN(C(=O)CCCc2ccccc2)C1 (configuration not stated) -0.852%, Cc1cc(C(=O)NCCc2csc(-c3cccnc3)n2)cc(S(N)(=O)=O)c1C 2.03%, CC1(C)[C@H](Cc2cc(CCO)on2)C[C@@H]1N(S(C)(=O)=O)S(C)(=O)=O 13.4% [at 57.5 µM], CC(C)CCN1CCNC(=O)C1CC(=O)N(Cc1nccs1)C1CC1 (configuration not stated) 5.54%, Cn1c(CN2CCOCC2)nnc1C1CCN(c2ncccc2C#N)CC1 0.311%, CCCCNC(=O)c1cccc(CN2C(=O)CC(c3ccccc3C)C(C(=O)OCC)=C2C)c1 (configuration not stated) 5.31%, Cn1cnc2cc(-c3ccc(CO)cc3)cc(C(=O)NCc3cccnc3)c21 15% [at 57.5 µM], Cc1cc(F)ccc1OC1CN(Cc2ccc(F)cc2)C1 -0.758% [at 57.5 µM], COc1ccc(-c2noc([C@@H]3Cc4nc[nH]c4CN3Cc3ccc(NC(C)=O)cc3)n2)cc1 10.7%, CC1(C)C[C@H](NC(=O)c2ccccc2)[C@@]2(CCC(=O)NCCN3CCOCC3)CC[C@](C)(O)C[C@@H]12 0.402%, CC(C)(C)c1ccc(C(=O)Nc2nc3c(s2)C[C@@H]2[C@](C)(CO)[C@H](O)CC[C@@]2(C)[C@@H]3CC(=O)NC2CC2)cc1 1.17%, O=C(COc1ccccc1Cl)N1CCCC(O)(CN2CCCC2)C1 (configuration not stated) -0.507%, COCC(=O)NC[C@@H]1C=C(C)[C@H](CC(=O)Nc2ccccn2)C[C@H]1C(C)C 2.59% [at 57.5 µM], Cc1cnccc1N1CCCN(C(=O)c2cccc(C3CCCNC3)c2)CC1 (configuration not stated) -1.96%, COC(=O)[C@@H]1Cc2ncn(C)c2CN1C(=O)c1ccc(-c2ccccc2)cc1 15% [at 57.5 µM], NC(=O)[C@H](Cc1cccs1)NC(=O)C1=C[C@@H](NC(=O)c2ccc(F)c(Cl)c2)[C@@H](O)[C@H](O)C1 0.292%, COc1ccc(CN2CCNc3cc(Nc4cccnc4)ncc3C2)cc1O 3.47% [at 57.5 µM], CN1C[C@H](NCc2cccc(Cl)c2)CCC[C@@H](C(=O)NC2CC2)CC1=O 0.224% [at 57.5 µM], COc1ccc(CCC(=O)N2CCC(N3CC4CC(C3)[C@H]3CCCC(=O)N3C4)CC2)cc1 (some centres not stated) -0.571%, COC[C@H]1CCCN1C(=O)C[C@@H]1O[C@H](CNS(C)(=O)=O)[C@@H](O)[C@H]1O 19.9% [at 57.5 µM], CN[C@@H](CO)C(=O)NCc1nc(-c2cccc(F)c2)c(-c2ccccn2)[nH]1 29%, COc1ccc(-c2nc3ccncc3[nH]2)cc1 21.9% [at 76.7 µM], CC(=O)N1CCC(N[C@H]2CC(C)(C)[C@@H]3C[C@@](C)(O)CC[C@]23CCC(=O)NCCN2CCOCC2)CC1 -0.0233%, CC(O)CNS(=O)(=O)c1cccc(C(=O)Nc2cccc3c2CCC3)c1 (configuration not stated) 2.1%, COCCN1C(=O)CCc2cc(NC(=O)c3ccc(C)c(C)c3)ccc21 10.8%, OC[C@H]1CCN(c2ccnc3c(C(F)(F)F)cccc23)C[C@H]1O 1.06%, CC1CCN([C@@H]2[C@H](O)[C@H](CO)O[C@@H]2CNC(=O)c2ccccc2)CC1 18.5% [at 57.5 µM], CC(=O)N1CCC(N2C[C@@H]3OCC(=O)N[C@@H]3C2)CC1 1.4% [at 76.7 µM], NC(=O)c1cccc(-c2n[nH]c3c2CC(=O)N(CC2CCOCC2)C3)c1 5.77% [at 57.5 µM], O=c1c2nc(-c3cccc(O)c3)ccc2ncn1Cc1ccccn1 13.6% [at 57.5 µM], Cc1cc(C(=O)N[C@H]2[C@H](O)[C@H](O)C[C@@H]2c2cccnc2)no1 0.945% [at 57.5 µM], COc1ccc(F)c(CN2CCCC(O)(CN(C)Cc3cc(C)on3)C2=O)c1 (configuration not stated) 11.8%, O=C(Nc1cccnc1)c1ccnc(-c2nnc3ccc(Nc4ccccc4)nn23)c1 28.9% [at 57.5 µM], CCc1nc2c(c(-c3ccc(Cl)cc3)n1)CCN(Cc1ccc(F)cc1)CC2 -1.49%, COCc1cn(C[C@H]2C[C@@H](NCc3nccs3)[C@H](O)[C@@H]2O)nn1 47.1%, NC(=O)[C@H](Cc1cccs1)NC(=O)C1=C[C@@H](NC(=O)NC2CCCCC2)[C@@H](O)[C@H](O)C1 -0.293%, CC(C)C1CN(C(=O)c2ccccc2-c2ncc[nH]2)CCC(=O)N1CC1CC1 (configuration not stated) -1.59%, COC(=O)[C@H]1CN(C(C)=O)CCN1C(C)=O -0.0382% [at 76.7 µM], O=C(Cc1csc(-c2ccccc2)n1)N[C@H](c1ccccn1)C1CC(O)C1 (some centres not stated) 7.84%, Cc1cn(CC(=O)NC2CCOC3(CCOCC3)C2)c(=O)[nH]c1=O (configuration not stated) -0.851%, O=C1CN(C(=O)[C@H]2CN(Cc3ccccc3)C[C@H]2C(=O)O)CCN1 50.1%, Cc1noc(C2CC3(CCN(C(=O)C4CCC4)CC3)CN2C)n1 (configuration not stated) 1.47%, Cc1ncsc1CCC(=O)N[C@@H]1CCOC[C@H]1OCC(=O)O 24.4%, Cc1cc2c(cc1C(=O)N[C@H](c1ccccn1)C1CC(O)C1)OCCO2 (some centres not stated) 2.04%, Cc1ccn2c(C(=O)N3CCCC(c4[nH]ncc4-c4ccccc4)C3)nnc2n1 (configuration not stated) 3.57%, c1cncc(Nc2cc3c(cn2)CN(Cc2ccsc2)CCN3)c1 6.63% [at 57.5 µM], CC[C@@]1(O)CCN(C(=O)c2cccc(CCC(C)(C)O)c2)C[C@H]1O 1.82%, O=C(c1ccoc1)N1CCCC(CCc2ccc(F)c(F)c2)C1 (configuration not stated) -0.603%, Cc1cc(C)c(CNC(=O)c2nc(-c3cccc(O)c3)cc3[nH]ccc23)c(=O)[nH]1 15.9% [at 57.5 µM], COc1ccc(C(=O)NC[C@H]2O[C@@H](CC(=O)N3CCN(c4ccccc4OC)CC3)[C@H](O)[C@@H]2O)cc1 0.607%, COc1ccc(CN2C(=O)[C@@H]3C[C@@H](O)CN3C3(CN(C4CCC4)C3)C2=O)cc1 1.51% [at 57.5 µM], O=C(Cc1ccccc1Cl)N1CCC(Cc2nc(-c3ccc(F)cc3)no2)CC1 -1.26%, Cc1[nH]c2c(c1C(=O)N1CCCC(CCc3ccc(F)cc3)C1)C(=O)CCC2 (configuration not stated) 2.19%, O=C(c1ccccc1Cl)N1CCC2(CC1)Cc1ccccc1NC2=O 0.724%, Cc1ccc(C(=O)NC2CCN(c3cn[nH]c(=O)c3)CC2)cc1C 5.44%, O=C(NC1CCCCC1)O[C@@H]1CO[C@H]2[C@@H]1OC[C@@H]2NS(=O)(=O)c1ccc(Cl)cc1 -0.326%, O=C(Nc1ccc(C2(C(=O)NCc3ccco3)CCCCC2)cc1)C1CC1 0.56%, CN1Cc2ccc(NCc3ccccc3)nc2C(C)(C(=O)NCCc2cnc[nH]2)C1 (configuration not stated) 7.8% [at 57.5 µM], CN1c2cccnc2CN(Cc2cccc(Cl)c2)CC[C@H]1CO 0.122% [at 57.5 µM], COc1ccc2nc(C[C@@H]3C[C@@H](C(C)C)[C@H](CNC(=O)Nc4ccc(F)cc4)C=C3C)[nH]c2c1 0.701%, COc1ccc(C(=O)N2C[C@@H]3OCC(=O)N(Cc4nccn4C)[C@@H]3C2)cc1 0.225% [at 57.5 µM], COc1ccccc1CN1CC(c2noc(-c3ccc(C)cc3C)n2)CC1=O (configuration not stated) -1.43%, COc1ccccc1-c1ccc2ncc(Nc3cccc(N[S+](C)(=O)[O-])c3)n2n1 17.9% [at 57.5 µM], Cc1nccn1-c1ccccc1CNC1CCC2(CCNCC2)CC1 37.8%, COC(=O)[C@H](NC(=O)[C@@H]1C[C@@H](NS(=O)(=O)c2cccc(C(F)(F)F)c2)CCN1C(=O)CCC(=O)O)C(C)C 0.233%, C=CCNC(=O)[C@@H]1Cc2cn(Cc3ccncc3)c3cccc(c23)[C@H](CC(C)C)N1 5.07% [at 57.5 µM], COc1cccc(CN2C[C@@H]3C(C(=O)O)[C@@H]3C2)c1OCCn1ccnc1 (some centres not stated) 37.8%, COC(=O)CO[C@@H]1CO[C@H]2[C@@H]1OC[C@@H]2NC(=O)Nc1cccc(C(F)(F)F)c1 -0.0488% [at 57.5 µM], c1cc(-c2n[nH]c(CNC3CCC4(CCNCC4)CC3)n2)ccn1 33.1%, COCC(=O)N1CCc2nc(N(C)CCc3ccncc3)[nH]c(=O)c2CC1 1.22%, O=C1CC(C(=O)O)C2(CCN(c3cc(C(=O)O)c4ccccc4n3)CC2)N1 (configuration not stated) 8.2%, O=C1Nc2ccc(/C=C/c3ccccc3)cc2C(=O)N2CC[C@H](NS(=O)(=O)c3cccs3)[C@@H]12 3.88%, COC(=O)c1ccc2nc(C[C@@H]3C[C@@H](C(C)C)[C@H](CNCc4ccccc4F)C=C3C)[nH]c2c1 -1.26%, CCCCc1cc(C[C@@H]2C[C@H](NC(=O)NCC)C2(C)C)no1 -2.11% [at 57.5 µM], COCC(=O)N1CC[C@@H](CC(=O)O)[C@@H](CC2=NCCc3cc(OC)ccc32)C1 14.6% [at 57.5 µM], O=C(Nc1cccnc1)N1CCOC[C@H](Oc2ccccc2)C1 2.3% [at 57.5 µM], c1c(CC2CCCCC2)nnn1[C@H]1CO[C@H]2[C@@H]1OC[C@@H]2NCC1CCCCC1 -1.06% [at 57.5 µM], O=C(Nc1ccc(F)cc1)N1C[C@@H]2OCC(=O)N(Cc3ccc(OC(F)(F)F)cc3)[C@@H]2C1 -0.897%, O=C(Nc1ccc(Oc2ccccc2)cc1)N[C@H]1CO[C@H]2[C@@H]1OC[C@H]2OC(=O)Nc1cccc(C(F)(F)F)c1 1.79%, Cc1cc(C(=O)N[C@@H]2C[C@H](Cn3cc(C4CC4)nn3)[C@@H](O)[C@H]2O)no1 30.9% [at 57.5 µM]
